Measurements published in PubChem BioAssay (NCI).
About 83,000 compounds went through this panel and 20% of them were active in at least one assay; those are over-represented in the sample as a whole.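 Cell lines were cultured in 96-well plates, exposed to a single compound concentration, and assessed for percent growth 48 hours later.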 Unmarked numbers belong to inactive results. The source made the active and inactive calls. How the source made its calls: active means growth percent below 10; inactive means the rest.

How the values were obtained:
Experiment in all cases: NCI-60 one-dose screen, 48 h (100 = growth as untreated, 0 = no growth, -100 = all killed)
Details in all cases: 10 µM
[1] = system: HCT-15 colon
[2] = system: HT29 colon
[3] = system: SNB-75 CNS
[4] = system: SNB-19 CNS
[5] = system: U251 CNS
[6] = system: PC-3 prostate
[7] = system: SK-MEL-5 melanoma
[8] = system: SK-MEL-28 melanoma
[9] = system: LOX IMVI melanoma
[10] = system: UACC-62 melanoma

SMILES	growth [1]	growth [2]	growth [3]	growth [4]	growth [5]	growth [6]	growth [7]	growth [8]	growth [9]	growth [10] [%]
CCCCCCCCCCN=C(c1ccc(N(C)C)cc1)c1ccc(N(C)C)cc1	12.9%	9.42% (active)	33.1%	31.8%	21.3%	30.7%	0.192% (active)	59.7%		
Cc1cc(C)c(/C=C2\C(=O)Nc3ccc(NC(=O)CCCCCCC(=O)NO)cc32)[nH]1	86%	11.4%	-1.02% (active)	31.2%	4% (active)	5.9% (active)	6.38% (active)	24%	7.92% (active)	
C[C@]12CC[C@H]3[C@@H](CC=C4C[C@@H](O)CC[C@@]43C)[C@@H]1CC[C@@H]2C(=O)C/C=N/O	86.4%	81.1%	85.4%	95.1%	83.8%	71.9%	92.8%	106%	82%	
COc1ccc(COC(=O)CC(C)C)cc1	105%	96.1%	91.9%	103%	92.7%	94.4%	93.4%	110%	97.1%	
CCCn1c(=O)c2c(nc(-c3cccc(OCCCCl)c3)n2C)n(CCC)c1=O	69.1%	74.2%	-12.7% (active)	32.9%	17%	62.3%	64.9%	81.7%	48.5%	
O=C(COc1ccc(-c2nc3ccccc3[nH]2)cc1)N=Nc1c(O)[nH]c2ccccc12	105%	100%	104%	93.4%	55.9%	86.5%	102%		100%	
CCN(CC)CCn1c(=N)n(CC(O)c2ccc(Cl)c(Cl)c2)c2ccccc21 (stereo not given)	51.2%	20.1%	71.8%	102%	69.7%	80.8%	55.6%	10.4%	76.1%	
CC1(C)CCc2cc(-c3ccn(S(=O)(=O)c4ccc(Cl)cc4)n3)ccc2O1	91.3%	70.9%	92.3%	100%	74.2%	56.8%	47.2%	94.7%	72.2%	
COc1ccc(Cn2cc3c(c2-c2cc(OC)c(OC)c(OC)c2)CCc2cnoc2-3)cc1N	17.5%	8.78% (active)	50.5%	44.6%	23.2%	31.1%	-17.9% (active)	62%	18.7%	
COc1cc(-c2cc(-c3ccc(C)cc3)nc3nc(N)[nH]c(=O)c23)ccc1Oc1ccnc2cc(Cl)ccc12	88.7%	84.6%	67.5%	74.3%	81%	70.5%	84%	88.3%	86.3%	
O=C(OCc1ncc(-c2ccc(C(F)(F)F)cc2)c(NC2CCCCCC2)n1)c1c(F)c(F)c(F)c(F)c1F	89.3%	43.1%	76.1%	73.8%	46.8%	28.6%	36.4%	47.4%	57.5%	
COc1cc(/C=C/C(=O)c2cc(-c3ccccc3)ccc2O)cc(OC)c1OC	70%	82.4%	93.1%	93.3%	75.7%	49.4%	51.8%	98.1%	52.6%	
COc1ccccc1NC1=C(N2CCCCC2)C(=O)c2ccccc2C1=O	86.1%	70.6%	71.1%	90.2%	84.5%	33.5%	69%	96.1%	86.8%	
COc1ccc(-c2ccccc2)cc1C(=O)c1ccc(-c2ccccc2)cc1	63.1%	41.8%	87.5%	81.3%	77%	71.6%	73.1%	76.5%	77%	
CCOC(=O)C(CCC1=NC(C)(C)CC(C)O1)C(=O)OCC (stereo not given)	46%	32%	104%	106%	82.3%	76.3%	108%	107%	90.1%	
COc1ccc(Nc2ccnc(N3CCN(c4ccnc5cc(Cl)ccc45)CC3)n2)cc1	7.35% (active)	-6.34% (active)	-20.9% (active)	28.7%	8.61% (active)	0.553% (active)	-55.1% (active)	5.19% (active)	4.18% (active)	

SMILES	growth [1]	growth [2]	growth [3]	growth [4]	growth [5]	growth [6]	growth [7]	growth [8]	growth [9]	growth [10] [%]
CCOC(=O)c1cc2c(n1Cc1cccc(OC)c1)-c1oncc1CC2	28.7%	4.06% (active)	-5.1% (active)	37.4%	22.4%	32.7%	8.61% (active)	37.8%	41.7%	
CCN(CC)CC(O)Cc1ccc(OC)cc1 (stereo not given)	108%	103%	102%	109%	108%	96.5%	100%	116%	102%	
O=S(=O)(NCl)c1ccccc1	102%	106%	84.3%		95.9%	99.1%	103%		97.1%	106
CC(C)C[C@H](NC(=O)Cn1ccc(Nc2ccccc2)cc1=O)B(O)O	72.1%	1.28% (active)	79.9%	68%	65.9%	58.9%	2.17% (active)	10.6%	3.14% (active)	
Cc1ccc2c(c1)-c1cc(C)nn1-c1ccc(C#N)cc1O2	38.7%	20%	48.8%	68.6%	46.9%	66.2%	75.9%	70.3%	49.4%	
CS(=O)(=O)Nc1ccc(OCc2nnc(-c3ccc(Cl)cc3)o2)c(F)c1	88%	105%	82.7%	93.5%	99%	91%	92.3%	102%	82.9%	
CCc1ccc(-c2nnc(COc3ccc(-c4nc5cc(Cl)c(Cl)cc5[nH]4)cc3OC)o2)cc1	44.9%	62.1%	48.4%	68.3%	29.1%	52.6%	84.9%	67.1%	43.3%	
CCCCCCCCCCCCCC[n+]1ccc(C)cc1	47%	-9.48% (active)	-23.9% (active)	-50.2% (active)	-78.5% (active)	-37% (active)	-96.3% (active)	-20.4% (active)		
COc1ccc(S(=O)(=O)Nc2ccc(OCc3nnc(-c4ccc(Cl)cc4)o3)c(F)c2)cc1	65.5%	83.7%	67.1%	65.8%	68.4%	52.3%	15.7%	83.8%	52.7%	
Fc1ccc(-c2cc(C(Cl)Cl)no2)cc1	96.9%	114%	72.4%	94.7%	108%	93%	94.3%	109%	101%	
O=C(N/N=C/c1ccccc1O)c1ccccc1	23.9%	45.5%	56.6%	56%	27.6%	37.8%	13.3%	73.5%	5.3% (active)	
c1ccc(CC(NCCNC(Cc2ccccc2)c2ccccc2)c2ccccc2)cc1 (stereo not given)	15.5%	-27.7% (active)	63.3%	44.4%	13%	24.2%	-52.3% (active)	50.2%	-87.9% (active)	
O=c1oc2cc(OS(=O)(=O)C3CC3)ccc2c2c1CCCCCC2	72.8%	25.9%	98.7%	88.2%	79.1%	68.7%	37.3%	93.7%	85.8%	
CC[C@@]1(C(N)=O)CC2C=CC1C2 (stereo not given in full)	116%	106%	92.4%	107%	113%	93.1%	106%	112%	105%	
CCOC(=O)C(=O)Cc1cccnn1	102%	101%	78%	102%	96.8%	91.7%	108%	108%	99.5%	
